Results on 40 compounds are retold here after PubChem BioAssay (Tox21).

Unmarked numbers belong to inactive results. The source made the active and inactive calls. The call rests on the fitted dose curve.
On the % scale 0 is the no-effect control and ±100 the full control effect.

In this assay the target is Muscarinic acetylcholine receptor M1 (Homo sapiens) (UniProt P11229). The experiment in a line: Cholinergic receptor muscarinic 1 (CHRM1) small molecule agonists, cell-based qHTS assay (AID 1963589). Further: nearly all actives have a fitted effect of over 35% in size. The conditions noted are these: CHRM1-CHO cells, agonist mode, calcium flux fluorescence; series mostly up to 76.8 µM; activation: at the top concentration. From the text: National Center for Advancing Translational Sciences [NCATS]
Muscarinic acetylcholine receptor M1 (Homo sapiens), sequence (P11229 whole entry, looked up): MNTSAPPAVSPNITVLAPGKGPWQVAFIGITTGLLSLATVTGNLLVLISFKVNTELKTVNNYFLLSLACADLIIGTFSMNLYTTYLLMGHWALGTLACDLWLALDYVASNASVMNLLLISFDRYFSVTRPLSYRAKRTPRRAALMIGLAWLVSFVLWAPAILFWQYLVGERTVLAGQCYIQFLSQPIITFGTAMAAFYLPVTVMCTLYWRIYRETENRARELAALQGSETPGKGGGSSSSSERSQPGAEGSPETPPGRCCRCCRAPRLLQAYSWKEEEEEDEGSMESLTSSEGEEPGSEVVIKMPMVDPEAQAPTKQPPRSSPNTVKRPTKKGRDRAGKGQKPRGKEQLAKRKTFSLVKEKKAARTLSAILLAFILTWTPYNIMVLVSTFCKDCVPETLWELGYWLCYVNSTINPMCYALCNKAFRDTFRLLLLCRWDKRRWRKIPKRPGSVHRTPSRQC
Division of Preclinical Innovation [DPI]
U.S. Environmental Protection Agency [EPA]
National Institutes of Environmental Health Sciences [NIEHS]
National Toxicology Program [NTP]
U.S. Food and Drug Administration [FDA]
The CHRM1 is a muscarinic receptor. This receptor plays a crucial role in learning and memory processes and has long been identified as a promising therapeutic target for the improvement of cognitive decline in Alzheimer's disease (AD). The CHRM1-CHO cell line stably expressing human muscarinic acetylcholine receptor M1 (CHRM1) can be used for screening agonists and antagonists of interactions between CHRM1 and its ligands. The CHRM1-CHO Calcium Flux Assay is a homogeneous fluorescence-based assay for detecting the intracellular calcium level using FDSS kinetic plate reader system.
CHRM1-CHO cells were dispensed at 1000 cells/3uL/well in 1536-well black-clear bottom plates using a Multidrop Dispenser. After the assay plates were incubated at a 37 C/5% CO2 incubator for 18 h, 3 uL of Dye Loading Buffer was transferred to the assay plate by a Flying Reagent Dispenser. The assay plates were incubated at 37 C for 1h. For agonist mode, 23 nL of compounds dissolved in DMSO, positive controls or DMSO only was transferred to the assay plate by a pin tool. […] Each test compound was measured at 15 concentrations in three independent runs.
For orientation: qHTS replaces the single test concentration by a dilution series.
Consider `COc1ccc2cc(C=O)ccc2c1`, for which the “activation” value was -0.063% [at 35.3 µM].
On the same count and under the same terms, under `CCOc1ccc(N)c([N+](=O)[O-])c1` stands 0.022%.
Still for that read-out and setting: in the case of `CC(=O)c1ccc2ccccc2c1` it was -0.618%.
`Clc1nc(Cl)c(Cl)c(Cl)c1Cl`: the Potency entry is “inactive”.
Turning to `CC(C)N=C=NC(C)C`, the “activation” value was 0.582%.
As for `CC(C)(C)CC(C)(C)c1ccc(Nc2ccc(C(C)(C)CC(C)(C)C)cc2)cc1`, the activation was 0.016% [at 6.97 µM].
On the same count and under the same terms, in the case of `Cc1ccccc1C(N)=O` it was -0.495%.
Take `CCO[Si](OCC)(OCC)c1ccccc1`: the “activation” value is 0.359%.
Turning to `CCN1CCCC(OC(=O)C(c2ccccc2)c2ccccc2)C1` (stereo not given), the “activation” value was -0.558% [at 35.3 µM].
As for `Cc1cc(O)c(Cl)cc1C`, the “activation” value is -0.733%.
Same read-out and setting: in the case of `Cc1ncc(CSSCc2cnc(C)c(O)c2CO)c(CO)c1O` it was -0.107% [at 35.3 µM]; in that of `c1ccc(CCc2ccccc2)cc1`, 1.47%.
On the same count and under the same terms, under `CC(C)(CC(=O)O)C(=O)O` stands 0.114%.
Regarding `CC(C)CC(C)O` (stereo not given), the Potency result is “inactive”.
With `CC(C)(CCl)c1ccccc1`, the “activation” value is -0.591%.
On the same count and under the same terms, in the case of `COCc1ccc(COC)cc1` it was -0.0587%.
Regarding `Cc1c(C(=O)c2c[nH]n(C)c2=O)ccc(S(C)(=O)=O)c1C1=NOCC1`, the “activation” value was 0.074% [at 35.3 µM].
Same read-out and setting: under `CC(C)CCCC(C)CCCC(C)CCCCC(C)CCCC(C)CCCC(C)C` (stereo not given) stands -0.0227% [at 35.3 µM]; under `CCC(COC(=O)CCS)(COC(=O)CCS)COC(=O)CCS`, 0.282%.
Still for that read-out and setting: under `CC(CO)c1ccccc1` (stereo not given) stands 0.233%.
Take `CCCCCCCO`: the Potency entry was “inactive”.
As to `CN(C)Cc1ccccc1O`, the “activation” value was -0.0433%.
On to `CO[Si](C)(C)OC`, for which the “activation” value is -0.423%.
On the same count and under the same terms, in the case of `NCc1ccccc1Sc1ccccc1CO` it was -0.768% [at 35.3 µM]; in that of `NCCN1CCNC1=O`, -0.439%.
For `CO[Si](CCCNCCN)(OC)OC`, the Potency result was “inactive”.
In the case of `CC(=O)c1ccccc1N`, the “activation” value was -0.0691%.
Same read-out and setting: in the case of `CC(C)CC(C)(N)C#N` (stereo not given) it was -0.468%.
The same measure, in the same setting: in the case of `C=CCc1cc(OC)c(O)c(C(=O)NCCO)c1` it was -0.116% [at 35.3 µM].
As for `O=C(/C=C/c1ccccc1)OCc1ccccc1`, the Potency result is “inactive”.
Consider `CCC(=O)OC(C)c1ccccc1` (stereo not given), for which the “activation” value was -0.515%.
Turning to `CCCOCCOCCO`, the “activation” value is -0.295%.
For the compound `CC(COCC(C)OC(=O)c1ccccc1)OC(=O)c1ccccc1` (stereo not given), the Potency result was “inactive”.
For `Cc1cc(C)c(S(=O)(=O)O)cc1N=Nc1cc(S(=O)(=O)O)c2ccccc2c1O`, the “activation” value is -0.25%.
With `COc1nc(N)nc2nc[nH]c12`, the “activation” value was -0.0639%.
With `CC(=O)/C=C/c1ccco1`, the “activation” value is -0.133%.
For `Nc1nc(N)nc(-c2ccccc2)n1`, the Potency result is “inactive”.
With `NC(=O)NS(=O)(=O)c1ccc(Cl)cc1`, the “activation” value is -0.319% [at 35.3 µM].
For the compound `O=C(O)c1cc2ccccc2cc1O`, the Potency entry was “inactive”.
`CCCSSCCC`: the “activation” value is -0.151%.
